Screening results: PubChem, The Scripps Research Institute Molecular Screening Center
Hits are enriched below; roughly 3.5% of the tested compounds scored in any of these assays.
GPR151 ag – activates the human receptor GPR151. PathHunter beta-arrestin GPR151 cells, luminescence. activation, % at 11.2 µM. hit rate 1% among 650,000; in the data active = activation above about 4.9%;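 note: 0% = median of compound wells and 100% = cells with positive control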
TEAD-YAP inh – TEAD-YAP interaction inhibition; HEK-TIYL cells, TEAD-Gal4/YAP UAS-luciferase luminescence; hit rate 1.4% among 640,000; inhibition, % at 9.12 µM; in the data active = inhibition above about 32%;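 note: 0% = median of test compound wells and 100% = reference inhibitor wells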
MITF primary – blocks human microphthalmia-associated transcription factor; hit rate 0.91% among 650,000; O75030; inhibition, % at 2.6 µM; AlphaScreen MITF homodimerization, bead proximity signal; AID 1259374; in the data active = inhibition above about 50%;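 note: 0% = vehicle wells with protein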
Target sequence (O75030 whole entry, looked up): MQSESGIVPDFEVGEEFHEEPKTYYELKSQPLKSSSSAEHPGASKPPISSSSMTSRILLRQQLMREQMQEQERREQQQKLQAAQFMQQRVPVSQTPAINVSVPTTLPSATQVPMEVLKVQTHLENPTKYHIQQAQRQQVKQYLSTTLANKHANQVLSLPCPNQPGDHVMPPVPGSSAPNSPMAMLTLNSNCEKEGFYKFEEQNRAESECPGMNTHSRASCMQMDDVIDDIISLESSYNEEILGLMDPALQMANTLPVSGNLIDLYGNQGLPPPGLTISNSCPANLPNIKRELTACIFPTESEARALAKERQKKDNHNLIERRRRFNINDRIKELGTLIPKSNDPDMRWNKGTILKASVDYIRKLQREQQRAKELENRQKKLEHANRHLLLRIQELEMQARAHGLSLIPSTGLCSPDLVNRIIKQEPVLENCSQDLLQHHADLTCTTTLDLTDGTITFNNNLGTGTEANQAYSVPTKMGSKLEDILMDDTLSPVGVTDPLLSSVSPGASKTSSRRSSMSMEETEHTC
FBW7 act – human FBW7 E3 ligase activation, primary screen | Q969H0 | normalized activity (activation), % at 26.1 µM | AlphaScreen FBW7–phospho-cyclin E peptide binding, activator screen | hit rate 0.13% among 650,000; in the data active = normalized activity above about 1.9%;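 note: purified mutant Fbw7 with reduced substrate affinity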
MITF inh conf – human MITF inhibition, confirmation. hit rate 16% among 4,700. inhibition, % at 2.6 µM. shares compounds with MITF primary. AlphaScreen MITF homodimerization, biotin/His-MITF beads;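 active = inhibition above a cutoff derived from the DMSO control wells, cut at about 28% in these data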;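 note: 0% = MITF dimer wells with DMSO only; inhibitors lower the bead chemiluminescence by keeping MITF from dimerizing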
AlphaScreen intf2 – AlphaScreen optical interference, counter-screen | shares compounds with MITF primary | LysRS AlphaScreen counterscreen, signal interference, triplicate | inhibition, % at 2.6 µM | hit rate 7.6% among 4,700 | AID 1259376;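 active = inhibition above a cutoff derived from the DMSO control wells, cut at about 30% in these data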
Starred values were filed as active, the others as inactive; . = no result given.

SMILES	GPR151 ag	TEAD-YAP inh	MITF primary	FBW7 act	MITF inh conf	AlphaScreen intf2
Cc1ccc(OCC(=O)OCC(=O)c2ccc(F)cc2)cc1	-1	5	3	0	.	.
CCN(CCN(C)C)Cc1ccc(F)c(F)c1	-1	3	60*	0	0	-5
O=C(COc1cccc(C(F)(F)F)c1)NN1CCOCC1	-1	1	5	0	.	.
COc1ccc(CN2CCN(CCOCCO)CC2)cc1	2	6	14	0	.	.
O=C(c1ccc(Cl)cc1)c1ccc(NC(=O)c2cc(Br)cc(Br)c2O)cc1Cl	-2	-5	-3	0	.	.
CCOC(=O)c1ccccc1NC(=O)c1cnc(N2CCN(c3ccccn3)CC2)c2ccccc12	0	9	-6	0	.	.
N=S(=NS(=O)(=O)c1ccccc1)(c1ccccc1)c1ccccc1	-1	1	-11	0	.	.
O=C(c1ccc(F)cc1)N1CCN(Cc2cccc(F)c2)CC1	1	4	58*	0	4	4
Cc1ccc(-c2nc(CS(=O)CC(=O)N3CCc4ccccc4C3)c(C)o2)cc1 (stereo not drawn)	-1	16	4	0	.	.
COc1ccc(N2CCN(CC(=O)c3ccc4cc[nH]c4c3)CC2)cc1	0	-2	10	1	.	.
CCCSc1nc(N2CCCCC2)c2c(c1C#N)CCCC2	0	-4	66*	0	-7	-5
O=C1CNS(=O)(=O)c2ccccc2N1	0	-6	59*	1	16	13
Cc1ccccc1CN1CCN(C2CCCC(C)C2)CC1 (stereo not drawn)	-1	-6	76*	0	-15	4
O=C(NC(c1ccc(F)cc1)c1ccccn1)C1CCN(C(=O)NC2CCCCC2)CC1 (stereo not drawn)	0	1	-19	0	.	.
O=C(Nc1ccc(O)c(-c2nc3ccccc3s2)c1)c1cccc(Oc2ccccc2)c1	1	0	61*	0	3	1
CCN(CCN(C)C)Cc1ccc(F)cc1F	0	1	60*	0	-6	-2
COc1ccc(CN2CCN(C3CCCC(C)C3)CC2)c(OC)c1OC (stereo not drawn)	2	-6	54*	0	9	13
C=CCc1cc(C)ccc1OCCOCCNCCN(C)C	0	-4	51*	0	7	20
C=CCNC(=O)c1ccc2c(c1)OCCO2	-2	-4	-5	0	.	.
C=CCc1cc(OC)ccc1OCCCN1CCN(C)CC1	0	4	82*	0	0	-3
CN(C)CCCNc1ncnc2sc3c(c12)CCC3	1	20	79*	0	13	30*
Cc1ccc(OCCCCN2CC(C)OC(C)C2)c([N+](=O)[O-])c1 (stereo not drawn)	3	4	63*	0	-9	-5
COc1ccc(C(=O)N2CCN(Cc3ccc4c(c3)OCO4)CC2)cc1	0	-3	55*	0	4	14
COCc1ccc(CN2CCC(n3c(CCc4ccccc4)nc4cccnc43)CC2)o1	-1	3	7	0	.	.
CCn1nnc(NC(=O)c2ccccc2)n1	-1	-25	58*	0	-19	-2
SMILES	GPR151 ag	TEAD-YAP inh	MITF primary	FBW7 act	MITF inh conf	AlphaScreen intf2
Cc1ccc(-c2csc(NC(=O)COc3ccccc3C(C)(C)C)n2)cc1	-1	-3	56*	1	-5	-4
COc1ccc(C(CNCC(O)COCC2=CCC3CC2C3(C)C)N(C)C)cc1 (stereo not drawn)	-3	4	73*	0	26	31*
CCC(Sc1nc2ccccc2c(=O)n1CCc1ccc(OC)c(OC)c1)C(=O)N1CCOCC1 (stereo not drawn)	-1	11	11	0	.	.
O=[N+]([O-])c1ccc(-c2csc(Nc3ccccc3)[n+]2CCO)cc1	0	5	8	0	.	.
Cc1ncc(CO)c(/C=N/NC(=O)c2ccc(Cl)cc2O)c1O	1	-2	60*	0	9	32*
COc1ccccc1/C=C/C(=O)NC1CCCCCC1	0	-52	-4	0	.	.
CC(C(=O)N1CCC(C2(CCc3ccccc3)NC(=O)NC2=O)CC1)N1CCOCC1 (stereo not drawn)	-1	-4	-3	0	.	.
COc1ccccc1N1CCN(CC(=O)c2ccc(F)cc2)CC1	1	3	69*	0	5	8
c1cc(CN2CCN(C3CCCC3)CC2)ccn1	-1	4	79*	1	7	14
O=C(CN(C(=O)c1ccc(Cl)nc1)c1ccccc1)NCC1CCCO1 (stereo not drawn)	1	-2	16	0	.	.
O=C(c1cccc(Cl)c1)N1CCN(Cc2cccc(F)c2)CC1	0	3	67*	0	-4	6
COc1ccc(NC(=O)CN(C)C(C)C(=O)N2CCCCC2)cc1 (stereo not drawn)	2	0	66*	0	-3	12
c1ccc(CN2CCN(Cc3cccnc3)CC2)nc1	0	0	74*	0	-18	-1
O=C(CCCCCn1c(=S)[nH]c2ccccc2c1=O)N1CCN(c2ccc(F)cc2)CC1	2	-12	0	0	.	.
COc1ccc(CN2CCN(Cc3ccco3)CC2)cc1	-1	-21	71*	0	9	9
O=C1C(=O)N(CC2CCCO2)C(c2ccco2)/C1=C(/O)c1ccc(Cl)cc1 (stereo not drawn)	0	-17	53*	0	7	10
CCOc1ccc(Cl)cc1S(=O)(=O)N1CCOCC1	1	4	-1	0	.	.
O=c1c2ccccc2nc(/C=C/c2coc([N+](=O)[O-])c2)n1CCO	1	14	13	0	.	.
CCCOC(=O)c1ccc2c(c1)C(=O)N(c1ccccc1C)C2=O	0	-13	10	0	.	.
C/C=C/c1ccc(OCCN2CC(C)OC(C)C2)c(OC)c1 (stereo not drawn)	-3	11	64*	0	-3	6
COCCOCC(O)CN1CCN(c2ccc(C)cc2)CC1 (stereo not drawn)	1	-7	52*	0	4	1
O=C(CSc1nnc2ncccn12)Nc1ccccc1N1CCOCC1	0	7	9	0	.	.
Cc1ccc(OCCn2cncn2)c(I)c1	0	-1	60*	1	8	12
O=[N+]([O-])c1cccc(CN2CCC(N3CCN(c4ccccc4)CC3)CC2)c1	0	2	74*	0	1	4
CC(=O)N1CCC[C@H]1C(=O)NCC1CC(Cc2cccc(F)c2)=NO1 (stereo partly drawn)	0	11	11	0	.	.
O=C(/C=C/c1ccccc1)NNC(=O)c1cc(Cl)ccc1O	0	6	-5	0	.	.
Oc1c(C2CCCCC2)cccc1C1CCCCC1	2	4	60*	0	0	11
O=C(Nc1nnc(C(F)(F)F)s1)c1ccc(Cl)cc1[N+](=O)[O-]	0	-51	13	0	.	.
